High-throughput results deposited in PubChem by National Center for Advancing Translational Sciences (NCATS).
TGFb SMAD3 inh – qHTS for Inhibitors of TGF-b; HepG2 CAGA-GFP TGF-b/SMAD3 reporter, GFP fluorescence, 18 h; TGF-beta stimulated, 500 pg/mL final; Potency, µM (series often up to 46.1 µM), inactives show top-dose activity, negative = inhibition, actives largely listed as inhibitors; AID 588855, 2011; 1.2% of 410,000 active; note: % is set by controls: 0 for no effect and ±100 for the full control effect; nearly all actives have a fitted effect of over 65% in size
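HEPG2 CAGA-GFP cells (1000/well, DMEM with 1% FBS) were pre-incubated 2 h at 37 degrees C, given compound by pin tool, then stimulated with TGF-beta at 500 pg/mL final for 18 h before per-cell GFP fluorescence imaging.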
S2 tox – Viability Counterscreen for Primary qHTS for Inhibitors of ATXN expression | S2 cells (HEK-293 line with an ATXN2-luciferase reporter) viability, CellTiter-Fluor protease fluorescence, 24 h | AID 651635, 2014 | 0.49% of 400,000 active | Potency, µM (titrated, usually from 56.7 µM), most hits filed as cytotoxic; note: nearly all actives have a fitted effect of over 40% in size
ATXN2 expr inh – Primary qHTS for Inhibitors of ATXN expression; HEK-293 ATXN2-luciferase reporter, luminescence, 24 h; 0.72% of 360,000 active; Potency, µM (series often up to 57 µM), for the others: at the top dose activity change, negative = inhibition, hits mostly inhibitors; note: % is set by controls: 0 for no effect and ±100 for the full control effect; nearly all actives have a fitted effect of over 55% in size
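ATXN2-luciferase reporter cells (luciferase flanked by upstream and downstream ATXN2 gene portions) were treated 24 h at 37 °C with compounds at up to 57 uM. SteadyGlo luminescence gave expression; GF-AFC fluorescence gave viability.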
HepG2 tox – qHTS for Inhibitors of TGF-b: Cytotox Counterscreen; Potency, µM (titrated, usually from 46.1 µM), for inactives: at the top dose activity change, negative = cytotoxicity, most hits filed as cytotoxic; 0.76% of 410,000 active; HepG2 CAGA-GFP viability, ATP luminescence, 18 h
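CellTiter-Glo luminescence gave cytotoxicity after 18 hours at 37 degrees C. The cells were HepG2 CAGA-GFP in 1% FBS DMEM, stimulated with 500 pg/mL TGF-beta after compound addition. %Activity was normalised to no-cell wells (complete cell-killing) and DMSO (no toxicity), and curves were fitted and classified.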
DT40 TDP1 CPT – qHTS for Inhibitors of human tyrosyl-DNA phosphodiesterase 1 (TDP1): qHTS in cells in presence of CPT. chicken DT40 Tdp1-/-;hTDP1 cells + 20 nM CPT, ATP luminescence, 48 h. Potency, µM (highest dose often 46.2 µM), for inactives: at the highest dose activity change, negative = growth inhibition, most hits filed as inhibitors. 12% of 420,000 active; note: % is set by controls: 0 for no effect and ±100 for the full control effect; nearly all actives have a fitted effect of over 55% in size
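Chicken DT40 Tdp1-/- cells stably complemented with human TDP1 were seeded at 400 cells/well in medium containing 20 nM camptothecin, exposed to pin-transferred compounds, and grown at 37 °C for at least 48 hr. Viability was read as ATP luminescence.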
TDP1 cell noCPT – qHTS for Inhibitors of human tyrosyl-DNA phosphodiesterase 1 (TDP1): qHTS in cells in absence of CPT. DT40 Tdp1-/- hTDP1 cells, no CPT, ATP luminescence, 48 h. Potency, µM (titrated, usually from 46.2 µM), for inactives: at the top dose activity change, negative = growth inhibition, actives largely listed as inhibitors. 15% of 420,000 active. AID 686978, 2013; note: % is set by controls: 0 for no effect and ±100 for the full control effect; nearly all actives have a fitted effect of over 55% in size
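DT40 Tdp1-/-;hTDP1 cells, no CPT (DMSO vehicle only), 400 cells/well; compounds pin-transferred; ≥48 hr, 37 °C; CellTiter-Glo 30 min RT dark, luminescence read.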
Active calls of the source: *; i = inactive; ? = inconclusive; · = not tested or not shown; ! = repeats disagree; [ ] = dose if it differs, or a comment. Shown are actives, neighbours in structure and some others; about 17% of the full set was active somewhere. Calls come from the whole dose curve; as a rule, active = well fitted curve in the direction sought with a large enough effect; inconclusive = small, poorly fitted or top-dose-only effect, or another doubt; inactive = no such curve, though single readings can be large; an effect the other way counts as inactive or inconclusive. Potency is the fitted concentration of half-maximal effect.

SMILES	TGFb SMAD3 inh	S2 tox	ATXN2 expr inh	HepG2 tox	DT40 TDP1 CPT	TDP1 cell noCPT
CCN(CC)S(=O)(=O)c1ccc2c(c1)N(CC(=O)N(CCc1ccncc1)C(C)C)C(=O)CO2	6%	i	·	5%	-20%	-3%
CC(=O)N1CCN(C(=O)c2sc3ncnc(NCC4CCCO4)c3c2C)CC1 (stereo not given)	·	i	·	·	-14%	-11%
COc1ccc(NC(=O)CCN2CCN(C/C=C/c3ccccc3)CC2)cc1	-15%	?	·	-61%	-29%	?
O=C(CCCc1nc(-c2ccc(Cl)cc2)no1)N1CCOCC1	-25%	i	-10%	-20%	23µM*	16µM*
S=C1SCN(CC2CC2)CN1CC1CC1	11µM*	i	?	-10%	0.58µM*	4.6µM*
N#Cc1ccc(C23CC4(C2)[C@H](CN(CC2CCCCC2)[C@@H]4c2ccccc2)C3c2ccccc2)cc1 (stereo not given in full)	0%	i	0%	-27%	?	16µM*
O=C(/C=C/c1ccc(F)cc1)NC(=S)Nc1ccccc1C(=O)NC1CCCCC1	3%	?	-19%	-17%	16µM*	13µM*
CCOc1nc(C#N)nc(N2CCOCC2)n1	?	·	·	-11%	?	11µM*
NC(=O)NCCC1=CCCCC1	7%	i	5%	-13%	-8%	-13%
CCn1c(=N)n(CC(=O)c2ccc(OC)c(OC)c2)c2ccccc21	2%	?	-32%	-33%	?	?
O=C(Nc1c(-c2ccc3c(c2)OCO3)[nH][nH]c1=O)c1cccc(C(F)(F)F)c1	0%	i	-4%	1%	-8%	?
O=C(NCc1ccc(F)cc1)c1ccc(NC(=O)N2CC3CCCN3c3ccccc32)cc1 (stereo not given)	-26%	?	-23%	-8%	16µM*	12µM*
Cc1ccc(N2CCN(C(=O)NCc3noc4ccccc34)CC2C)cc1 (stereo not given)	?	i	-15%	-21%	21µM*	?
Cc1ccc(N=C(N)N=C(N)N)c(C)c1	4%	i	-18%	-58%	?	?
CCOC(=O)Cc1c(-c2cccc(Br)c2)nc2c3ccccc3ccn12	·	i	5%	·	?	18µM*
CC1=CC(=O)C2(C)C(C)=C(C)C12C (stereo not given)	-11%	i	·	-1%	-9%	-19%
Cc1cccc(Nc2nccc(N(C)C)c2C#N)c1	20%	i	20%	0%	3%	-5%
Cc1nn(C)c2c1c(C(F)(F)F)cc(=O)n2C(C)C(=O)NCCc1ccc(Cl)cc1 (stereo not given)	5%	i	4%	-2%	15µM*	?
Cc1ccccc1S(=O)(=O)N(C)C[C@@H]1OCc2cnnn2CCCC(=O)N([C@@H](C)CO)C[C@H]1C	-14%	i	3%	-31%	-8%	-7%
CCCCn1c(N)c(N(C)C(=O)c2cc3c(s2)CCCCC3)c(=O)[nH]c1=O	3%	i	-26%	14%	-1%	8%
COc1ccc(CCN(C(=O)c2snc(C(N)=O)c2N)C(C(=O)NCC2CCCO2)c2ccc(F)cc2)cc1OC (stereo not given)	13%	i	-12%	6%	?	29µM*
CCOc1ccccc1C(=O)Nc1nc2c(s1)CC(C)CC2 (stereo not given)	-2%	i	47%	-46%	?	21µM*
